CHO-K1 Ca PAM: counter-screen for M1 PAMs: effect in parental CHO-K1 cells. activation, % at 3 µM. actives 0.02% (n = 360,000). ATP EC20, Fluo-8 calcium fluorescence; 0% at ATP EC20, 100% at ATP max;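 active = activation above the run cutoff, the mean activation of all test compounds plus 3 SD, cut at about 40% in these data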;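 note: peak over basal fluorescence ratio in a 140 s read after ATP addition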
M1 PAM: human CHRM1 positive allosteric modulation; CHO-K1 hM1, Fluo-8 calcium fluorescence, ACh EC20; 0% = ACh EC20, 100% = maximal ACh; activation, % at 3 µM; actives 0.088% (n = 360,000); in the data active = activation above about 19%, passing the limit was not always enough
Target sequence (P11229 whole entry, looked up): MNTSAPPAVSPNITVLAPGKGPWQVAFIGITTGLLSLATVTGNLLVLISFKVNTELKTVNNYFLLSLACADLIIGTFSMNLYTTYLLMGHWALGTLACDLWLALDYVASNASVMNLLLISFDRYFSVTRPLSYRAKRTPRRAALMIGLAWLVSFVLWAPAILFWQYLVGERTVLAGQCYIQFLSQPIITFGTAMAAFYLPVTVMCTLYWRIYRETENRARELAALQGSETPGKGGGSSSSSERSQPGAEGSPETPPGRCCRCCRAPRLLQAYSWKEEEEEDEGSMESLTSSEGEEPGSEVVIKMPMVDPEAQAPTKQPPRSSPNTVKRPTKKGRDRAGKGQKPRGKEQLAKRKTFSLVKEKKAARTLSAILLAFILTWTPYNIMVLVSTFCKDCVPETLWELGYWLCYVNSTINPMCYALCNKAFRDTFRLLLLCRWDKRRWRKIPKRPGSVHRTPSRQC
CHRM1 antagonist: antagonists of human M1 muscarinic receptor | P11229 | CHO-K1 hM1, Fluo-8 calcium fluorescence, ACh EC80 antagonist | inhibition, % at 3 µM | actives 1.3% (n = 360,000);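 active = percent inhibition above its own plate's cutoff, namely the mean of that plate's compound wells plus 3 SD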;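 note: peak over basal fluorescence ratio during 140 s after agonist addition; 0% = ACh EC80 plus DMSO and 100% = DMSO alone without agonist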
CHO-K1 Ca ag: counter-screen for M1 agonists: effect in parental CHO-K1 cells | AID 602248 | actives 0.48% (n = 360,000) | Fluo-8 calcium fluorescence; scaled to maximal ATP response, vehicle zero | activation, % at 3 µM; in the data active = activation above about 15%;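 note: untransfected CHO-K1 host cells lacking M1 receptor as counterscreen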
CHRM1 agonist: activates human CHRM1 receptor; P11229; CHO-K1 hM1, Fluo-8 calcium fluorescence, agonist mode; 0% DMSO, 100% acetylcholine EC100; activation, % at 3 µM; actives 0.33% (n = 360,000);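 active = activation above the run's mean compound activation plus 3 SD, cut at about 16% in these data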;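 note: peak over basal fluorescence ratio within a 140 s kinetic read after compound addition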
CHO-K1 Ca antag: M1 antagonist counterscreen hit in parental CHO-K1 cells | ATP-induced calcium, Fluo-8 fluorescence | inhibition, % at 3 µM | actives 0.6% (n = 360,000) | AID 602250;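 active = inhibition above a per-plate cutoff, the plate's mean sample inhibition plus 3 SD, cut at about 24% in these data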;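 note: 0% = DMSO plus EC80 ATP and 100% = DMSO alone without ATP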
Starred values were filed as active, the others as inactive. Shown are actives, neighbours in structure and some others; about 2.3% of the full set was active somewhere.

Results for CN[C@@H](CO)C(=O)NC[C@H]1O[C@@H](n2cnc3c(N)ncnc32)[C@H](O)[C@@H]1O ?
CHO-K1 Ca PAM: 1; M1 PAM: 4; CHRM1 antagonist: -38; CHO-K1 Ca ag: 0; CHRM1 agonist: -1; CHO-K1 Ca antag: -24

What do the screens show for `Cc1cc(O)ccc1NC(=O)Cc1cccc2ccccc12`?
CHO-K1 Ca PAM: 19; M1 PAM: 17; CHRM1 antagonist: -20; CHO-K1 Ca ag: 1; CHRM1 agonist: -4; CHO-K1 Ca antag: 0

How did Cc1cc(C)n2nc(C(=O)OCC(=O)NC3CCS(=O)(=O)C3)nc2n1 (centres undefined) do in these assays?
CHO-K1 Ca PAM: -5; M1 PAM: 10; CHRM1 antagonist: -18; CHO-K1 Ca ag: 0; CHRM1 agonist: -2; CHO-K1 Ca antag: 7

How did C[C@]12CCC(=O)C=C1CC[C@@H]1[C@@H]2[C@@H](O)C[C@@]2(C)[C@H]1CC[C@]2(O)C(=O)COC(=O)CCC(=O)O do in these assays?
CHO-K1 Ca PAM: 4; M1 PAM: 6; CHRM1 antagonist: -29; CHO-K1 Ca ag: 1; CHRM1 agonist: -4; CHO-K1 Ca antag: 2

How did CC(C)(C)CC(C)(C)NC(=O)Nc1cccc([N+](=O)[O-])c1 do in these assays?
CHO-K1 Ca PAM: -22; M1 PAM: -17; CHRM1 antagonist: 32*; CHO-K1 Ca ag: 13; CHRM1 agonist: 1; CHO-K1 Ca antag: 15

Results for Cc1ccc2c(c1)[C@H]1[C@H](CO2)[C@H](c2ccccc2)[C@]2(C)C(=O)Nc3ccccc3C(=O)N12 ?
CHO-K1 Ca PAM: -5; M1 PAM: -38; CHRM1 antagonist: 86*; CHO-K1 Ca ag: 0; CHRM1 agonist: -9; CHO-K1 Ca antag: -9

Results for CN(C)c1ccc(CN2CCC(C(=O)NC(c3ccc(F)cc3)c3ccc4ccccc4n3)CC2)cc1 (centres undefined) ?
CHO-K1 Ca PAM: 7; M1 PAM: -28; CHRM1 antagonist: 54*; CHO-K1 Ca ag: 1; CHRM1 agonist: -7; CHO-K1 Ca antag: 3

What do the screens show for `Cc1ccc(S(=O)(=O)NNc2ccccc2)cc1`?
CHO-K1 Ca PAM: -4; M1 PAM: 5; CHRM1 antagonist: -7; CHO-K1 Ca ag: 0; CHRM1 agonist: 0; CHO-K1 Ca antag: 16

How did C[n+]1c(-c2ccccc2)cc2c(=Cc3ccccc3)c3ccccc3n21 do in these assays?
CHO-K1 Ca PAM: -4; M1 PAM: -27; CHRM1 antagonist: 46*; CHO-K1 Ca ag: 0; CHRM1 agonist: -9; CHO-K1 Ca antag: 4

Results for CCN(CC)CCOC(c1ccccc1)c1ccc(C)cc1 (centres undefined) ?
CHO-K1 Ca PAM: 19; M1 PAM: -26; CHRM1 antagonist: 96*; CHO-K1 Ca ag: 1; CHRM1 agonist: -7; CHO-K1 Ca antag: 1

Results for CCN(CC(=O)Nc1ccc(NC(C)=O)cc1)C(=O)CSCc1c(C)noc1C ?
CHO-K1 Ca PAM: -3; M1 PAM: 10; CHRM1 antagonist: -15; CHO-K1 Ca ag: 0; CHRM1 agonist: -4; CHO-K1 Ca antag: -3

What do the screens show for `CCOC(=O)C1CCCN(C(=O)Cc2ccc(C)cc2)C1` (centres undefined)?
CHO-K1 Ca PAM: 8; M1 PAM: 6; CHRM1 antagonist: -8; CHO-K1 Ca ag: 4; CHRM1 agonist: 1; CHO-K1 Ca antag: -9

Results for CC(=O)C1=C(O)C(=O)N(c2ccc(C)cc2)C1c1ccc([N+](=O)[O-])cc1 (centres undefined) ?
CHO-K1 Ca PAM: 15; M1 PAM: 12; CHRM1 antagonist: 1; CHO-K1 Ca ag: 16*; CHRM1 agonist: -6; CHO-K1 Ca antag: 14

Results for COC(=O)CCC/C=C1\SC[C@@H](NC(=O)c2ccccc2)C1NC(C)=O (some centres undefined) ?
CHO-K1 Ca PAM: -13; M1 PAM: 6; CHRM1 antagonist: 2; CHO-K1 Ca ag: 1; CHRM1 agonist: 1; CHO-K1 Ca antag: 6

How did Cc1cc(Cl)ccc1NC(=S)NCCCO do in these assays?
CHO-K1 Ca PAM: 13; M1 PAM: 6; CHRM1 antagonist: -12; CHO-K1 Ca ag: 0; CHRM1 agonist: -4; CHO-K1 Ca antag: -5

How did CCOc1ccc(NCc2cccn2-c2nnc(N3CCC(C(=O)NCCCN4CCCCC4)CC3)s2)cc1 do in these assays?
CHO-K1 Ca PAM: 3; M1 PAM: -21; CHRM1 antagonist: 63*; CHO-K1 Ca ag: 0; CHRM1 agonist: -5; CHO-K1 Ca antag: -11

What do the screens show for `Cc1ccc(NC(=O)C2(C)CCN2C(=O)Cc2ccc(-c3ccccc3)cc2)cc1` (centres undefined)?
CHO-K1 Ca PAM: 13; M1 PAM: -15; CHRM1 antagonist: 20; CHO-K1 Ca ag: 8; CHRM1 agonist: 19*; CHO-K1 Ca antag: 5

What do the screens show for `N#C/C(C(=O)NCc1ccccc1)=C1/N=C(NC(=O)c2ccco2)c2ccccc21`?
CHO-K1 Ca PAM: 18; M1 PAM: 6; CHRM1 antagonist: -7; CHO-K1 Ca ag: 17*; CHRM1 agonist: -3; CHO-K1 Ca antag: -4

How did CC1=CC(C)C2(CO)COC(c3ccc(O)cc3)C1C2C (centres undefined) do in these assays?
CHO-K1 Ca PAM: -3; M1 PAM: 3; CHRM1 antagonist: 6; CHO-K1 Ca ag: 2; CHRM1 agonist: 5; CHO-K1 Ca antag: 8

How did CCOc1ccc(NS(=O)(=O)c2ccc(C(=O)N3CC(C)OC(C)C3)cc2)cc1 (centres undefined) do in these assays?
CHO-K1 Ca PAM: 2; M1 PAM: -22; CHRM1 antagonist: 34*; CHO-K1 Ca ag: 41*; CHRM1 agonist: 55*; CHO-K1 Ca antag: 0

How did COCCC(=O)Nc1c(-c2ccccc2)c2cc(Br)ccc2[nH]c1=O do in these assays?
CHO-K1 Ca PAM: 6; M1 PAM: 17; CHRM1 antagonist: -23; CHO-K1 Ca ag: 0; CHRM1 agonist: 2; CHO-K1 Ca antag: 7

How did C[C@@H]1CCCCO[C@H](CN(C)S(=O)(=O)c2cccs2)[C@H](C)CN([C@@H](C)CO)C(=O)c2cc(NC(=O)NC3CCCCC3)ccc2O1 do in these assays?
CHO-K1 Ca PAM: 20; M1 PAM: -2; CHRM1 antagonist: -10; CHO-K1 Ca ag: 0; CHRM1 agonist: -7; CHO-K1 Ca antag: -11

How did CC(C)C[C@H]1CNC(=S)N1CC1CCN(CCCC2CCCCC2)CC1 do in these assays?
CHO-K1 Ca PAM: -1; M1 PAM: -31; CHRM1 antagonist: 83*; CHO-K1 Ca ag: 1; CHRM1 agonist: -12; CHO-K1 Ca antag: 8

Results for CCSc1ncc(Cl)c(C(=O)Nc2ccc(S(=O)(=O)Nc3onc(C)c3C)cc2)n1 ?
CHO-K1 Ca PAM: -9; M1 PAM: 22*; CHRM1 antagonist: -10; CHO-K1 Ca ag: 0; CHRM1 agonist: 4; CHO-K1 Ca antag: 6

What do the screens show for `Cc1ccc2nc3n(c(=O)c2c1)-c1cc2ccccc2cc1C(=O)NC3Cc1ccc(O)cc1` (centres undefined)?
CHO-K1 Ca PAM: -2; M1 PAM: -6; CHRM1 antagonist: 15; CHO-K1 Ca ag: 3; CHRM1 agonist: 1; CHO-K1 Ca antag: 13

How did Cc1ccc(C(C(=O)NC2CCCCC2)N(CC2CCCO2)C(=O)CNC(=O)c2cccs2)cc1 (centres undefined) do in these assays?
CHO-K1 Ca PAM: -2; M1 PAM: -18; CHRM1 antagonist: 37*; CHO-K1 Ca ag: 0; CHRM1 agonist: -1; CHO-K1 Ca antag: -1

Results for CC(C)c1ccccc1OCCCN1CCCC1 ?
CHO-K1 Ca PAM: -21; M1 PAM: -26; CHRM1 antagonist: 42*; CHO-K1 Ca ag: 0; CHRM1 agonist: -10; CHO-K1 Ca antag: 16

Screening results as filed in PubChem.
